Experiment in all cases: MAPPIT interaction score (arbitrary units); higher = stronger binary interaction signal, active = hit call of the paper
One assay has as its target Vti1a. Conditions: MAPPIT configuration: N-N; pair source set: Curagen_high_conf.
In another assay the target is Vps51. Conditions: MAPPIT configuration: N-N; pair source set: screen_2.
Another assay deals with bcd. Conditions: MAPPIT configuration: N-N; pair source set: Lit-BM-16.
The target of the next assay is Yif1. Conditions: MAPPIT configuration: N-N; pair source set: RRS.
The target of the next assay is brat. The conditions noted are these: MAPPIT configuration: N-N; pair source set: Lit-BM-16.
In another assay the target is Yp2. The conditions noted are these: MAPPIT configuration: N-N; pair source set: Curagen_high_conf.
In the next assay the target is Zpr1. The conditions noted are these: MAPPIT configuration: N-N; pair source set: Finley_Y2H.
A further assay has as its target sinah. Conditions: MAPPIT configuration: N-N; pair source set: Lit-BS-16.

A number with no mark means an inactive call.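 How the source made its calls: active = MAPPIT score above the 99th percentile of random reference set scores in the same batch; inactive = at or below it.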
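Further: HEK293T cells with Epo stimulation, STAT-responsive firefly luciferase reporter, fold induction versus unstimulated cells divided by the larger fold induction of two negative controls lacking either bait or prey.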

B1: spn-F (protein)
chain: MEASAAKITPMASSMSASGSTNSPSSEKMNYALQVALQTIKERCIQLQRRVASMEEENQQLREASSRSEGAPRANEIGVTGDVLSLKAQVSELQRQKEQLEEHIGMVSNENRRLWSRLSQISKDQQLNALPSSTDSRAQQNQNLVRSKTFTQHSPNPHLRQKMLSDGIKDLSLEEIALDDFGASSEELGYPYNLQKVEETTSEPDANVDAKRCLDGLQELRREAMKQQQELRSVMTLLENRIALKPCPECAQKTIKKPEMADKSLETDDSLTSELKNYESQHNGHNGTPPSQRINIIQEKIKADAADAMEKTCPMCGKQYSSQVSFNAFREHVEMHFIDDALELESENSIERQFEFVSHAVGDF
As to B1, the MAPPIT interaction score with Vti1a is 0.032.

B2: Dpy-30L1 (protein)
chain: MEAKTDAPISPAPTTNPPAEAGKEPNASSNAQANPTAAPGAPPSGAIAVGQSTNPVAQQQQQPAVAKKPSSETNNMPTRQYLDQTVAPVLLHGMQALARERPTDPIQFLASYLLKHSNGCDENNASAAAVDNNS
On to B2, for which the MAPPIT interaction score with Vps51 is 1.49.

B3: Bin1 (protein)
chain: MANVESMIVEEKTQVKQIDREKTCPMLLRVFCSTGRHHSVSEYMFGNVPTNELQIYTWQDATLHELTSLVRDVNPDTRKKGTYFDFAVVYPNFRSNHFQMREIGVTCTGQKGIDDNKTLAQAKFSIGDFLDISITPPNRLPPTARRQRPY
As for B3, the MAPPIT interaction score with bcd was -0.341.

B4: noi (protein)
chain: METLLEQQRRLHEERERLVKLMVDEHATKKPGEKERIHSEHRLKYLMELHHNSTSQLRDLYEDKDNERKAEIAALSGPNEFNEFYARLKQIKQFYKSHPAEVSVPLSVEFDEMIRVYNNPDDMSALVEFTDEEGGGRYLDLNECYELYLNLRSVEKLDYITYLMSFDHVFDIPRERKNREYRIYIETLNDYLHHFILRIQPLLDLEGELLKVELDFQRQWLMGTFPGFSIKETESALANTGAHLDLSAFSSWEELASLGLDRLKSALVALGLKCGGTLEERAQRLFSTKGKSTLDPALMAKKPSAKTASAQSREHERHKEIAQLEALLYKYADLLSEQRAATKENVQRKQARTGGERDDSDVEASESDNEDDPDADDVPYNPKNLPLGWDGKPIPYWLYKLHGLNISYNCEICGNFTYKGPKAFQRHFAEWRHAHGMRCLGIPNTAHFANVTQIEDAITLWEKLKSQKQSERWVADQEEEFEDSLGNVVNRKTFEDLKRQGLL
As to B4, the MAPPIT interaction score in the assay with Yif1 was -0.019.

B5: nos (protein)
chain: MSQHFTSIFENLRFVTIKRSTNAQQQQQQQQQQLQQQQQQLQQQKAQTQQQNSRKIKTQATPTLNGNGLLSGNPNGGGGDSSPSHEVDHPGGAQGAQAAGGLPSSSGTPLRHHKRASISTASPPIRERRGTNTSIVVELDGSGSGSGSGGGGVGVGQGAGCPPSGSCTASGKSSRELSPSPKNQQQPRKMSQDYRSRAGSFMHLDDEGRSLLMRKPMRLKNIEGRPEVYDTLHCKGREILSCSKATCTSSIMNIGNAAVEARKSDLILEHAKDFLEQYFTSIKRTSSTAHETRWKQVRQSIETTGHYQLTETELIYGAKLAWRNSSRCIGRIQWSKLQVFDCRYVTTTSGMFEAICNHIKYATNKGNLRSAITIFPQRTDAKHDYRIWNNQLISYAGYKQADGKIIGDPMNVEFTEVCTKLGWKSKGSEWDILPLVVSANGHDPDYFDYPPELILEVPLTHPKFEWFSDLGLRWYALPAVSSMLFDVGGIQFTATTFSGWYMSTEIGSRNLCDTNRRNMLETVALKMQLDTRTPTSLWKDKAVVEMNIAVLHSYQSRNVTIVDHHTASESFMKHFENESKLRNGCPADWIWIVPPLSGSITPVFHQEMALYYLKPSFEYQDPAWRTHVWKKGRGESKGKKPRRKFNFKQIARAVKFTSKLFGRALSKRIKATVLYATETGKSEQYAKQLCELLGHAFNAQIYCMSDYDISSIEHEALLIVVASTFGNGDPPENGELFSQELYAMRVQESSEHGLQDSSIGSSKSFMKASSRQEFMKLPLQQVKRIDRWDSLRGSTSDTFTEETFGPLSNVRFAVFALGSSAYPNFCAFGQYVDNILGELGGERLLRVAYGDEMCGQEQSFRKWAPEVFKLACETFCLDPEESLSDASLALQNDSLTVNTVRLVPSANKGSLDSSLSKYHNKKVHCCKAKAKPHNLTRLSEGAKTTMLLEICAPGLEYEPGDHVGIFPANRTELVDGLLNRLVGVDNPDEVLQLQLLKEKQTSNGIFKCWEPHDKIPPDTLRNLLARFFDLTTPPSRQLLTLLAGFCEDTADKERLELLVNDSSAYEDWRHWRLPHLLDVLEEFPSCRPPAPLLLAQLTPLQPRFYSISSSPRRVSDEIHLTVAIVKYRCEDGQGDERYGVCSNYLSGLRADDELFMFVRSALGFHLPSDRSRPIILIGPGTGIAPFRSFWQEFQVLSDLDPTAKLPKMWLFFGCRNRDVDLYAEEKAELQKDQILDRVFLALSREQAIPKTYVQDLIEQEFDSLYQLIVQERGHIYVCGDVTMAEHVYQTIRKCIAGKEQKSEAEVETFLLTLRDESRYHEDIFGITLRTAEIHTKSRATARIRMASQP
B5: the MAPPIT interaction score in the assay with brat is -0.851.

B6: Nup107 (protein)
chain: MADSPFPRSSRSGLLRTTLNSSMPPQNLSHSLLILEKSNAEQNELSLMEDTGDDLDRGKSRMDVLFPQFFDVLQAQGNGQEAFEVIQSLTQVCRGVVEQLELEIDHGMGGEQGARQRESMLTWLRQEINTWRLLHALFYDRILLQTDRQADDEMQDGPTLGGSEKEVIQQLYALNATLREYQLVVDWLEACYDRGEQQNPLHAHDRMMAWENTLFQLENLQGAAFGKGHKIVTRLDPDAPVREKRPLHALDEEDNLRLSRAIFELIRAGRVDDGLKLCKHFGQTWRAAILEGWRLHEDPNFEQNVSVLHEKLPIEGNPRRDIWKRCAWMLADSKNYDEYSRATAGVFSGHLGSLKTLLHSNWHDLLWAHLKVQIDIRVESEIRGCCLKNYQPMPDDYWNGRMTMEQIFEELNVAKDASVRDFAQSQLGIIQRHLILDTCGELIQHMVRWVEKDTSQQSPHQLRFMAHIVLFLRQIGRVEQERQAEKIVAAYVEALIARGEPQLIAYYTASLSNPLQVQLYSRFLEQVEQKRPRELAVDAALQAGLDVEQITRVTVQNIRLAHQPLGEFGEPQSGEISAIDQRKISALEWLIHLPEQRGELLWQANAMIRTYLASSKVECMRQTFRMVPADIVQQLVSLYGSVDNIPPREECCLKEYLCYKAYLSGVDSFVEWNRLQQNRPKKPQTSHAASSQDNFTERMASERKEQAHRSEVVRWEHKVKEQAKQTIELLYNVLMFPDKGWLVDPFIAKLPENAVQLSWDHRLLQMEKLRSICIPEIALFLNEVMFKSGDFAGCVRLADEISSENRQLYKVYTKHKLAELLAKIADASLELLNSKLDPWGYPITT
Take B6: in the assay with Yp2, the MAPPIT interaction score is 0.235.

B7: esn (protein)
chain: MQQAPQQQQHPHPPSSSYYTQTESELLQIEAGGTGLTFASHSQRPESAISQVASTAHLDVPSAASSGSGGSAVSGGSGGAPESAGRFVSPLQRRHCQPPSHLPLNSVASPLRTASYKSAAAVAGHGFHHSHHQQLDFQRNSQSDDDSGCALEEYTWVPPGLRPDQVRLYFSQLPDDKVPYVNSPGEKYRVKQLLHQLPPQDNEVRYCHSLSDEERKELRIFSAQRKREALGRGAVRLLSDERPCKGCEEPLSGGDIVVFAQRLGAQLCWHPGCFVCSVCKELLVDLIYFQRDGNLYCGRHHAETQKPRCSACDEIIFSDECTEAEGRTWHMKHFACQECEHQLGGQRYIMREGKPYCLACFDTMFAEYCDYCGEVIGVDQGQMSHDGQHWHATDQCFSCCTCRCSLLGRPFLPRRGTIYCSIACSKGEPPTPSDTSSGPQLRPTHRASTSSQIAKSPRRGGERERDPGRKAHHGHPKATGSAGDLLERQERQRMEAAGVADLLLGGGVPGMPRPAHPPPIDLTELGISLDNICAGDKSIFGDTQTLTNSMPDMLLSKADDSHSYQSIDKINLNSPSNSDLTQSTQELANELELDNEPVRELPHDGYEQLFANNRNQEHPAEQYDDEQLDNRPMKEVRFHSVQDTMSRSKSYTDNSNARRRRRRRNQSRSSSEMQINQTNLRLHNAQTQVGTTPLNLLNNLDNCDVASICSTCSSSSSSDMDDYVYRLPARKHYGGVRVAYVPNDALAYERKKKMAQDSSLAPGAGNASVGGAPAIMHESKNCTIS
In the case of B7, the results for the MAPPIT interaction score with Zpr1 and with sinah were 0.202 and 3.43 (active), respectively.

The values above are taken from the supplement of paper PMC10105736.
